The target of this test is PITX2 (Homo sapiens, UniProt Q99697 72-157). As to the kind of experiment: PBM; 200 nM protein, PBS. The conditions noted are these: dsDNA, one strand shown.
For the sequence ACTGTCAG, the binding signal was 7.86 upbm affinity estimate (log intensity, higher = more binding, comparable within an allelic series).
The result for CTCCCCGA reads 8.1 upbm affinity estimate (log intensity, higher = more binding, comparable within an allelic series); that for CCGTACCC, 7.91 upbm affinity estimate (log intensity, higher = more binding, comparable within an allelic series).
The result for ACGATGCC reads 7.9 upbm affinity estimate (log intensity, higher = more binding, comparable within an allelic series); that for CGCCAGCA, 8 upbm affinity estimate (log intensity, higher = more binding, comparable within an allelic series); that for GAGAGGCC, 7.88 upbm affinity estimate (log intensity, higher = more binding, comparable within an allelic series).
For AAGCTGAA the value was 9.66 upbm affinity estimate (log intensity, higher = more binding, comparable within an allelic series); for CAGACACG, 7.83 upbm affinity estimate (log intensity, higher = more binding, comparable within an allelic series).
As for AAAGCCGA, the binding signal is 9.6 upbm affinity estimate (log intensity, higher = more binding, comparable within an allelic series).
For GGATACTA, the binding signal was 9.25 upbm affinity estimate (log intensity, higher = more binding, comparable within an allelic series).
The result for CCATTCAC reads 8.31 upbm affinity estimate (log intensity, higher = more binding, comparable within an allelic series).
For GACGCGAC the value was 7.93 upbm affinity estimate (log intensity, higher = more binding, comparable within an allelic series).
As for ACAGGGTG, the binding signal is 7.94 upbm affinity estimate (log intensity, higher = more binding, comparable within an allelic series).
The result for AGGCGTCC reads 7.84 upbm affinity estimate (log intensity, higher = more binding, comparable within an allelic series); that for TAAGCTTA, 12.3 upbm affinity estimate (log intensity, higher = more binding, comparable within an allelic series).
For ATAAATCC the value was 12.3 upbm affinity estimate (log intensity, higher = more binding, comparable within an allelic series); for CGTTGTCA, 8.02 upbm affinity estimate (log intensity, higher = more binding, comparable within an allelic series); for ACCATCGT, 7.89 upbm affinity estimate (log intensity, higher = more binding, comparable within an allelic series).
For TATTAGCA the value was 10.1 upbm affinity estimate (log intensity, higher = more binding, comparable within an allelic series).
As for AGCACGCC, the binding signal is 8.07 upbm affinity estimate (log intensity, higher = more binding, comparable within an allelic series).
The result for AGATCAAC reads 10.1 upbm affinity estimate (log intensity, higher = more binding, comparable within an allelic series); that for CAGTACTG, 7.98 upbm affinity estimate (log intensity, higher = more binding, comparable within an allelic series).
The result for CATGTTCG reads 8.09 upbm affinity estimate (log intensity, higher = more binding, comparable within an allelic series).
For ATTCAAAT the value was 9.75 upbm affinity estimate (log intensity, higher = more binding, comparable within an allelic series).
GATGATAA: the binding signal was 9.84 upbm affinity estimate (log intensity, higher = more binding, comparable within an allelic series).
For GCGTACCC the value was 8.02 upbm affinity estimate (log intensity, higher = more binding, comparable within an allelic series).
The result for GCCGGATA reads 9.58 upbm affinity estimate (log intensity, higher = more binding, comparable within an allelic series); that for ACGTTCCG, 7.96 upbm affinity estimate (log intensity, higher = more binding, comparable within an allelic series); that for AAGCTTAG, 11.4 upbm affinity estimate (log intensity, higher = more binding, comparable within an allelic series).
The result for AGTGCCTC reads 7.74 upbm affinity estimate (log intensity, higher = more binding, comparable within an allelic series); that for CAGTTTCA, 7.95 upbm affinity estimate (log intensity, higher = more binding, comparable within an allelic series); that for ATTAGGCC, 10 upbm affinity estimate (log intensity, higher = more binding, comparable within an allelic series).
Regarding AATTCCAC, the binding signal was 9.99 upbm affinity estimate (log intensity, higher = more binding, comparable within an allelic series).
For the sequence CACCGGGC, the binding signal was 7.98 upbm affinity estimate (log intensity, higher = more binding, comparable within an allelic series).
The result for CACTCGCA reads 8.08 upbm affinity estimate (log intensity, higher = more binding, comparable within an allelic series); that for GACAACGC, 7.92 upbm affinity estimate (log intensity, higher = more binding, comparable within an allelic series); that for CGGAATCC, 10.1 upbm affinity estimate (log intensity, higher = more binding, comparable within an allelic series).
For CAAAATAC the value was 9.13 upbm affinity estimate (log intensity, higher = more binding, comparable within an allelic series).
For GATGAGCC the value was 9.56 upbm affinity estimate (log intensity, higher = more binding, comparable within an allelic series).
Turning to ACATACGT, the binding signal is 8.05 upbm affinity estimate (log intensity, higher = more binding, comparable within an allelic series).

These data come from article PMC11006913.
